The record followed here is PubChem BioAssay (EPA / NIEHS).

A short description of assay [1]: IUF_NPC2b_neuronal_migration_120hr: Leibniz Research Institute for Environmental Medicine (IUF) 120-hour Neural Progenitor Cell Migration Assay for Neuron Migration (NPC2b) (AID 2284300; active means hit-call score of the fitted dose curve at least 0.9, where 1 is the maximum; inactive means score below 0.9). A digest of the protocol:
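TUBB3-positive neurons are imaged after 120 h of differentiation, and their mean distance from the sphere edge is normalised to radial glia migration. Single 0.3 mm fetal hNPC spheres on poly-D-lysine/laminin received 7 compound concentrations, ≤0.1% DMSO, refreshed at day 3.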

Assay [2] can be described thus: IUF_NPC3_neuronal_differentiation_120hr: Leibniz Research Institute for Environmental Medicine (IUF) 120-hour Neuronal Differentiation Assay (NPC3) (AID 2284301; active means hit-call score of the fitted dose curve at least 0.9, where 1 is the maximum; inactive means score below 0.9). Summed up: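 Neuronal differentiation of primary human neural progenitors measured by high-content imaging: percent TUBB3+ of Hoechst+ nuclei within migrated area at 120 h, seven-point serial dilution plus solvent control, gain or loss relative to DMSO.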

Assay [3] can be described thus: IUF_NPC4_neurite_length_120hr: Leibniz Research Institute for Environmental Medicine (IUF) 120-hour Neuronal Morphology Assay for Neurite Length (NPC4) (AID 2284302; active means hit-call score of the fitted dose curve at least 0.9, where 1 is the maximum; inactive means score below 0.9). Summed up: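 Neurons from differentiating human fetal neural progenitor spheres are scored for average neurite length after five days of compound exposure. Fitting uses DMSO as negative control.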
The nature of assay [4]: IUF_NPC5_oligodendrocyte_differentiation_120hr: Leibniz Research Institute for Environmental Medicine (IUF) 120-hour Oligodendrocyte Differentiation Assay (NPC5) (AID 2284304).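 Further: primary human fetal neural progenitor spheres plated to migrate and differentiate.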 A digest of the protocol: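 Oligodendrocyte differentiation scored as O4-positive cells, found by CNN image analysis, as percent of Hoechst-stained nuclei in the migration area. Scoring followed 5 days of exposure of plated hNPC neurospheres differentiating in DMEM/F12 N2 medium at 37C, with compound refreshed at day 3.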

The nature of assay [5]: IUF_NPC4_neurite_area_120hr: Leibniz Research Institute for Environmental Medicine (IUF) 120-hour Neuronal Morphology Assay for Neurite Area (NPC4) (AID 2284305). Summed up: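 Endpoint at 120 h: automated imaging of TUBB3/Hoechst-stained differentiating human neural progenitor spheres, neurite area per neuron from skeletonization. DMSO solvent control, not above 0.1%, set the baseline; medium was half-replaced on day 3.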

The nature of assay [6]: IUF_NPC2-5_cytotoxicity_72hr: Cytotoxicity Assessment at 72 hours in the Leibniz Research Institute for Environmental Medicine (IUF) Neural Progenitor Cell Migration and Differentiation Assay for Cytotoxicity (NPC2-5) (AID 2284306).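 Further: LDH release into supernatant measured by resorufin fluorescence marking membrane damage.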 A digest of the protocol:
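Primary human neural progenitor spheres migrate and differentiate on laminin. Compound is present from the start of differentiation, with DMSO kept at or below 0.1%. At 72 h, supernatant LDH is quantified fluorometrically, with values fitted in the positive direction.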

Assay [7] is described as follows: IUF_NPC2-5_cytotoxicity_120hr: Cytotoxicity Assessment at 120 hours in the Leibniz Research Institute for Environmental Medicine (IUF) Neural Progenitor Cell Migration and Differentiation Assay (NPC2-5) (AID 2284307). A digest of the protocol: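 Membrane-integrity loss measured as LDH activity in medium supernatant via resazurin-to-resorufin fluorescence after 120 h exposure. hNPC spheres from GW 16-19 fetal cortex differentiated on poly-D-lysine/laminin, 37C, medium half-refreshed day 3; seven concentrations, DMSO max 0.1%.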

Assay [8] in a line: IUF_NPC2-5_cell_number_120hr: Cell Number Assessment at 120 hours in the Leibniz Research Institute for Environmental Medicine (IUF) Neural Progenitor Cell Migration and Differentiation Assay (NPC2-5) (AID 2284308; active means hit-call score of the fitted dose curve at least 0.9, where 1 is the maximum; inactive means score below 0.9;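 further: count of Hoechst-stained nuclei in migration zone around plated human neural progenitor spheres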). Summed up: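 Counting of all Hoechst-stained nuclei in the migration area at 120 h, versus DMSO control. Primary hNPC spheres differentiated on poly-D-lysine/laminin in N2 medium at 37C, dosed from day 0 (7 concentrations, DMSO ≤0.1%), half-refed day 3.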

A short description of assay [9]: IUF_NPC2-5_viability_120hr: Viability Assessment at 120 hours in the Leibniz Research Institute for Environmental Medicine (IUF) Neural Progenitor Cell Migration and Differentiation Assay (NPC2-5) (AID 2284312; active means hit-call score of the fitted dose curve at least 0.9, where 1 is the maximum; inactive means score below 0.9). A digest of the protocol:
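Human fetal (GW 16-19) neural progenitor spheres of 0.3 mm were plated on poly-D-lysine/laminin in N2 differentiation medium and exposed from day 0 for 120 h, with half-medium refresh at day 3. Viability was read as alamar blue resazurin-to-resorufin fluorescence against DMSO.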

Assay [10] in a line: CCTE_Mundy_HCI_iCellGluta_NOG_NeuriteLength: CCTE's Neurite Outgrowth Assay in iCellGluta cells for Neurite Length, Mundy Lab (AID 2284318). A digest of the protocol: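 Automated high-content imaging of betaIII-tubulin (Alexa Fluor-488) and Hoechst-stained cells gave neurite length, normalized to the DMSO baseline.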
The nature of assay [11]: VALA_TUBHUV_Agonist_CellCount: Viability Assessment in the VALA Sciences human Umbilical Vein Endothelial Tubule Formation (TUBHUV) Agonism Assay (AID 2284309). Summed up: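 Viability endpoint by fluorescent imaging of fixed nuclear/CD31-stained HUVEC–HDF co-cultures. Readout is cell count, fitted upward against 0.1% DMSO. Compound exposure was 72 h in 10 ng/ml VEGF, after 3-day co-culture priming.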

The nature of assay [12]: VALA_TUBHUV_Antagonist_CellCount: Viability Assessment in the VALA Sciences human Umbilical Vein Endothelial Tubule Formation (TUBHUV) Antagonism Assay (AID 2284310). A digest of the protocol:
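Read-out is imaged cell count after nuclear and CD31 staining, fitted against 0.1% DMSO vehicle. Compounds were added for 3 days, in 10 ng/ml VEGF assay medium, to HUVEC–HDF co-cultures pre-grown 3 days.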

Assay [13] in a line: VALA_TUBIPS_Agonist_TubuleLength: VALA Sciences human iPS-derived Endothelial Tubule Formation (TUBIPS) Agonism Assay (AID 2284311). A digest of the protocol:
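Agonist-mode readout is the gain in imaged tubule length versus DMSO baseline. It was measured by fluorescence high-content imaging 72 h after dosing human iPSC-derived endothelial cells.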

Assay [14] in a line: VALA_TUBIPS_Antagonist_TubuleLength: VALA Sciences human iPS-derived Endothelial Tubule Formation (TUBIPS) Antagonist Assay (AID 2284313). A digest of the protocol:
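Tubule length was quantified by high-content imaging of CD31- and nuclear-stained cells, with 0.1% DMSO as neutral and 100 uM suramin as inhibition control. Compounds were applied for 3 days, in 10 ng/ml VEGF, to cultures pre-grown 3 days.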

Assay [15] can be described thus: VALA_MIGHUV2_CellCount: Viability Assessment in the VALA Sciences human Umbilical Vein Endothelial Cell Migration (MIGHUV) Assay, Area of Scratch Wound after Recovery (AID 2284314). A digest of the protocol:
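Viability read-out: Hoechst-stained nuclei counted by fluorescence imaging after a 24 h recovery period in fixed, scratched HUVEC plates. Compound was dosed within 30 min of scratching at six concentrations (triplicate); DMSO at 0.1 % served as baseline.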

A short description of assay [16]: VALA_MIGHUV2_Bcatenin: VALA Sciences human Umbilical Vein Endothelial Cell Migration (MIGHUV) Assay, Nuclear Translocation of beta-Catenin after Recovery (AID 2284315). A digest of the protocol:
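Nuclear beta-catenin imaged by immunofluorescence with Hoechst counterstain in fixed HUVEC, 24 h after scratch wounding and chemical addition. Six-point concentration-response in triplicate; activity scored as signal increase over 0.1% DMSO vehicle.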

Assay [17] is described as follows: VALA_MIGHUV2_WoundArea: VALA Sciences human Umbilical Vein Endothelial Cell Migration (MIGHUV) Assay, Area of Scratch Wound after Recovery (AID 2284316). Summed up:
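Wound-area endpoint read by fluorescence imaging of Hoechst-stained nuclei after a 24 h recovery period following scratch of HUVEC monolayers (9000 cells/well). Chemicals dosed within 30 min post-scratch, triplicate 6-point series, 0.1% DMSO vehicle; Cytochalasin D positive control.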

For the next assay, the system named is IYD (gene 389434). The assay can be described thus: CCTE_GLTED_hIYD: CCTE's human Iodotyrosine Deiodinase (xIYD) Inhibition Assay, Great Lakes Toxicology and Ecology Division (GLTED) Lab (AID 2284317).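 Further: cell-free human IYD enzyme made in baculovirus insect cells; iodide freed from monoiodotyrosine measured by cerium arsenite color change at 420 nm.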 Summed up:
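Cell-free; baculovirus/insect-cell hIYD + MIT substrate + chemical, 3 h. Dowex column cleanup, then Ce4+/As3+ Sandell-Kolthoff read at A420 nm. Triplicate plates; normalized to 3-nitro-L-tyrosine (positive) and DMSO/NaOH (solvent).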

The nature of assay [18]: CCTE_Deisenroth_5AR_NBTE_donor: CCTE's 5alpha-reductase NanoBRET Target Engagement Assay […], Deisenroth Lab (AID 2284319; active means hit-call score of the fitted dose curve at least 0.9, where 1 is the maximum; inactive means score below 0.9). The note with it: actives raise or lower the signal. Summed up: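 Donor NanoLuc luminescence at 460-20 nm is the read-out, serving artifact detection. Transiently expressed SRD5A2-NanoLuc in HEK293T; 5 h total chemical exposure, testosterone tracer added for the final 2 h; fitting bidirectional relative to DMSO baseline.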
Background: BRET reads energy transfer from a luciferase to a nearby fluorophore.

Assay [19] in a line: CCTE_Deisenroth_5AR_NBTE_acceptor: CCTE's 5alpha-reductase NanoBRET Target Engagement Assay - Autofluorescence Screen, Deisenroth Lab (AID 2284321; active means hit-call score of the fitted dose curve at least 0.9, where 1 is the maximum; inactive means score below 0.9;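 further: compound fluorescence in the acceptor channel under 460 nm excitation flags autofluorescence artifacts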). The settings on record: actives raise or lower the signal. A digest of the protocol:
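Acceptor-channel fluorescence flags artifacts, with excitation fixed at 460 nm. Nominal 100 uM chemical samples were read in triplicate runs, and signal changes were fitted in both directions relative to DMSO.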

Results filed as inconclusive are left out. Activity calls are given as the source filed them. How the source made its calls, unless noted: active means hit-call score of the fitted dose curve at least 0.9, where 1 is the maximum; inconclusive means response in the unintended direction; inactive means score below 0.9.

On to `CCCN(CCC)C(=O)SCC`, for which the result in assay [1], in assay [2], in [3], in assay [4], in [5] and in assay [6] was inactive. For the same molecule, the outcome in [7], in assay [8], in [9] and in [10] was inactive.

Take `CC(C)(c1ccc(O)cc1)c1ccc(O)cc1`: the molecule was classed as inactive in assay [1], in assay [2], in [3], in [4], in assay [5] and in assay [6]. For the same molecule, the outcome in assay [7], in assay [8], in assay [11], in assay [12], in assay [13] and in assay [9] was inactive. For the same molecule, the result (in assay [14]; in [15]; in assay [16]; in assay [17]; with IYD (gene 389434)) was inactive.

Broadly, the AC50 is the concentration giving half of the maximal activity seen. For the molecule `Cc1nn(C)c(Oc2ccccc2)c1C=NOCc1ccc(C(=O)OC(C)(C)C)cc1`, the AC50 in assay [1] was 6.63 µM (active); in [8], 5.04 µM (active); in assay [10] it was 0.353 µM (active). The molecule was classed as inactive in [2], in [3], in assay [4], in assay [5], in assay [6] and in assay [7]. The call in assay [9] was inactive.

Regarding `C#CCOC(=O)[C@@H](C)Oc1ccc(Oc2ncc(Cl)cc2F)cc1`, the molecule was classed as inactive in assay [1], in assay [2], in [3], in assay [5], in [6] and in [7]. The molecule was called inactive in assay [8] and in assay [9]. Further, the half-maximal activity concentration (AC50) in [10] was 22 µM (active).

Consider `S=C([S-])NCCNC(=S)[S-].[Mn+2]`, for which the outcome in assay [1], in assay [2], in assay [3], in [4], in assay [5] and in [6] was inactive. The call in assay [7], in assay [8] and in [9] was inactive.

Take `S=C(S)NCCNC(=S)S.[Mn+2].[S-]C([S-])=NCCN=C([S-])[S-].[Zn+2]`: the result in [1], in [2], in [3], in assay [4], in assay [5] and in [6] was inactive. Besides, the call in assay [7], in assay [8], in assay [11], in assay [13], in assay [9] and in assay [14] was inactive. The result in [16], in assay [17] and in [10] was inactive.

Regarding `O=C(O)c1ccccc1`, the molecule was called inactive in [1], in assay [2], in assay [3], in assay [4], in assay [5] and in [6]. Also, the molecule was classed as inactive in assay [7], in assay [8], in assay [9], in [18] and in assay [19].

Consider `CC1(C)C(C=C(Cl)Cl)C1C(=O)OCc1cccc(Oc2ccccc2)c1` (configuration not stated), for which the call in [18] and in assay [19] was inactive.

Consider `CCN(CC)C(=O)c1cccc(C)c1`, for which the molecule was called inactive in [1], in assay [2], in assay [3], in assay [4], in [5] and in [6]. For the same molecule, the result in assay [7], in [8] and in [9] was inactive. In assay [10], the AC50 is 50.5 µM (active).

Turning to `CC(C)CCCCCCc1ccc(O)cc1`, the result in assay [11], in assay [13], in assay [14], in assay [15], in assay [18] and in assay [19] was inactive. Moreover, in the assay on IYD (gene 389434), the concentration at half-maximal activity (AC50) was 48.4 µM (active).

`CSC(=O)c1cccc2nnsc12`: the molecule was classed as inactive in [1], in [2], in assay [3], in [4], in assay [5] and in assay [6]. Also, the molecule was classed as inactive in [7], in assay [8] and in assay [9].

As for `N[C@@H](Cc1cc(I)c(Oc2ccc(O)c(I)c2)c(I)c1)C(=O)O`, the result in assay [11], in assay [12], in assay [13], in assay [14] and in [16] was inactive.

For the molecule `O=C(Nc1ccc([N+](=O)[O-])cc1Cl)c1cc(Cl)ccc1O`, the outcome in assay [18] and in [19] was inactive.

For `CCOC(=O)C(C)Oc1ccc(Oc2nc3ccc(Cl)cc3o2)cc1` (configuration not stated), the molecule was called inactive with IYD (gene 389434).
